Pf growth 48h: inhibits P. falciparum growth in the first generation, 48 h; Potency, µM (highest dose often 28.7 µM), hits mostly inhibitors; actives 5.9% (n = 310,000); P. falciparum luciferase growth in erythrocytes, 48 h
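Luciferase-expressing P. falciparum in infected erythrocytes (2% hematocrit, 0.1% parasitemia final) in RPMI 1640/0.5% Albumax were exposed to compound for 48 hours at 37 C, 5% CO2; growth read as luminescence.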
Sm TGR block: inhibitors of Schistosoma mansoni thioredoxin glutathione reductase | purified TGR, DTNB reduction, TNB absorbance 405 nm | Potency, µM (top dose mostly 114 µM), actives largely listed as inhibitors | actives 3% (n = 360,000) | Q962Y6; note: nearly all actives have a fitted effect of over 60% in size
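First, TGR (20 nM dispensed) and NADPH were mixed with compound. Second, a 15 min room-temperature incubation followed. Third, further NADPH and then DTNB were added to start the reaction. Finally, TNB absorbance was monitored kinetically.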
Pf growth 96h: inhibits malaria parasite growth, 96 h; Potency, µM (top dose mostly 28.7 µM), actives largely listed as inhibitors; P. falciparum luciferase reporter growth, 96 h; actives 6.9% (n = 320,000); AID 504834
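96 h incubation, 37 C, 5% CO2, of luciferase-reporter P. falciparum-infected RBCs (2% hematocrit, 0.05% parasitemia final) with test compounds; endpoint luminescence.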
SARS PLP yeast: inhibitors of SARS-CoV papain-like protease in yeast | Potency, µM (series often up to 32.9 µM), actives largely listed as activators | actives 0.19% (n = 330,000) | S. cerevisiae expressing SARS-CoV PLpro, growth rescue; calls by dose curve; note: nearly all actives have a fitted effect of over 55% in size
Numbers stand for hits. Sampled rows, rich in hits. Any-hit rate of the full collection: about 12%. Unless noted, calls come from the whole dose curve; as a rule, active = well fitted curve in the direction sought with a large enough effect; inconclusive = small, poorly fitted or top-dose-only effect, or another doubt; inactive = no such curve, though single readings can be large; an effect the other way counts as inactive or inconclusive.

Screening O=C(NC1CCCC1)C(c1ccccc1)N(Cc1ccc(F)cc1)C(=O)c1csnn1 (stereo unspecified) returned Pf growth 48h inconclusive, Sm TGR block inactive, Pf growth 96h inactive and SARS PLP yeast inactive.
`Cc1ccccc1NC1=CC(=O)CC(C)(C)C1` gave Pf growth 48h inactive, Sm TGR block inactive, Pf growth 96h inactive and SARS PLP yeast inactive.
Screening COc1ccc(-c2nnc(CSc3nnc(-c4ccncc4)n3C3CCCCC3)o2)cc1OC returned Pf growth 48h inconclusive, Sm TGR block inactive, Pf growth 96h 9.3µM and SARS PLP yeast inactive.
`Cc1occc1-c1nnc(SCC(=O)NC2CC2)n1C` gave Pf growth 48h inactive, Sm TGR block inactive, Pf growth 96h inconclusive and SARS PLP yeast inactive.
`Cc1ccc(C(=O)OCC(=O)NN2C(=O)NC3(CCC(C)CC3)C2=O)cc1` (stereo unspecified) gave Pf growth 48h inconclusive, Sm TGR block inactive, Pf growth 96h inactive and SARS PLP yeast inactive.
For CC(C)c1cc(CN2CCN(CCC#N)CC2)cc(C(C)C)c1O the results were Pf growth 48h 2.3µM, Sm TGR block 22µM, Pf growth 96h inconclusive and SARS PLP yeast inactive.
COc1ccc(-n2c(=O)c3c4c(sc3n(Cc3ccc(C(C)(C)C)cc3)c2=O)CCC4)c(OC)c1 was read as Sm TGR block inactive.
Cc1c(NC(=O)c2c(N)sc3c2CCCC3)c(=O)n(-c2ccccc2)n1C was read as Pf growth 48h inactive, Sm TGR block 22µM, Pf growth 96h inactive and SARS PLP yeast inactive.
For CCOC(=O)c1ccc(NC(=O)CSc2nnc(-c3cccs3)n2C)cc1 the results were Pf growth 48h inconclusive, Sm TGR block inactive, Pf growth 96h 3.3µM and SARS PLP yeast inactive.
For CC(C)CN1CC(=O)N2C(c3ccccc3)c3[nH]c4ccccc4c3C[C@H]2C1=O (stereo partly specified) the results were Pf growth 48h 11.7µM, Sm TGR block inactive, Pf growth 96h inconclusive and SARS PLP yeast inactive.
For Cc1ccc(C)c(N2CCN(c3nc4ccccc4n4nnnc34)CC2)c1 the results were Sm TGR block inactive.
CCSc1cnn(-c2ccccc2)c(=O)c1SCC was read as Sm TGR block inactive, Pf growth 96h inactive and SARS PLP yeast inactive.
Screening COc1ccc(NC(=O)CCS(=O)(=O)c2ccc3c(c2)n(C)c(=O)c(=O)n3C)cc1Cl returned Sm TGR block inactive.
`CCCc1cc(Nc2c(C)n(C)n(-c3ccccc3)c2=O)n2c(nc3ccccc32)c1C#N` gave Pf growth 48h 1.7µM, Sm TGR block 14µM, Pf growth 96h inactive and SARS PLP yeast inactive.
COc1cccc(/C=C2\Sc3ccc(C(=O)NCc4cccnc4)cc3N(C)C2=O)c1 was read as Pf growth 48h inconclusive, Sm TGR block inactive, Pf growth 96h inactive and SARS PLP yeast inactive.
For Cc1ccc(C(=O)O)cc1-c1ccc(C=C2C(=O)c3ccccc3C2=O)o1 the results were Pf growth 48h inactive, Sm TGR block 44.7µM, Pf growth 96h inactive and SARS PLP yeast inactive.
O=C(CSc1nnc(C2CC2)n1CC1CCCO1)Nc1ccc(Cl)cc1 (stereo unspecified) was read as Pf growth 48h inactive, Sm TGR block inactive, Pf growth 96h inactive and SARS PLP yeast inactive.
`CCOc1ccccc1CNC(=O)CN1C(=O)CCn2nc(-c3cn(C)c4ccccc34)cc21` gave Sm TGR block inactive.
For CSc1ccccc1NC(=O)Nc1cccc(Cl)c1 the results were Pf growth 48h inactive, Sm TGR block inactive and SARS PLP yeast inactive.
Cc1cccc(N2CCc3c2nc2ccccc2c3N)c1 was read as Pf growth 48h inconclusive, Sm TGR block inactive, Pf growth 96h 10µM and SARS PLP yeast inactive.
`CC1CCCCC1NS(=O)(=O)c1ccc(S(=O)(=O)N2CCN(CCC#N)CC2)cc1` (stereo unspecified) gave Pf growth 48h 13µM, Sm TGR block inactive, Pf growth 96h inactive and SARS PLP yeast inactive.
Cc1ccc2c(c1)NC(=O)C(CC(=O)NCCN(C)C)O2 (stereo unspecified) was read as Sm TGR block inactive, Pf growth 96h 1.7µM and SARS PLP yeast inactive.
Screening COc1ccc(CNC(=O)c2ccc(Cn3cc(Br)cn3)o2)cc1 returned Pf growth 48h inactive, Sm TGR block inconclusive, Pf growth 96h inactive and SARS PLP yeast inactive.
Screening O=C(O)CCN1C(=O)C2C3C=CC(C2C1=O)C1C(=O)N(CCC(=O)O)C(=O)C31 (stereo unspecified) returned Pf growth 48h inactive, Sm TGR block inactive, Pf growth 96h inactive and SARS PLP yeast inactive.
CC1Cc2cc(-c3csc(NC(=O)Cc4cccs4)n3)ccc2N1S(C)(=O)=O (stereo unspecified) was read as Pf growth 48h 13µM, Sm TGR block inactive, Pf growth 96h inconclusive and SARS PLP yeast inactive.
For COc1cc2c(cc1OC)C(c1ccc(Br)cc1)CC(=O)N2 (stereo unspecified) the results were Pf growth 48h inactive, Sm TGR block inactive, Pf growth 96h 5.2µM and SARS PLP yeast inactive.
Screening Cc1cccc(N(C(=O)c2nsc(Cl)c2Cl)C(C(=O)NC2CCCC2)c2ccc(O)cc2)c1C (stereo unspecified) returned Pf growth 48h 7.4µM, Sm TGR block inactive, Pf growth 96h inconclusive and SARS PLP yeast inactive.
CC(C)NCC(O)c1ccc(O)c(O)c1 (stereo unspecified) was read as Pf growth 48h inconclusive, Sm TGR block inactive, Pf growth 96h inconclusive and SARS PLP yeast inactive.
COc1ccc(CCNC(=O)C2CCN(C(=O)c3ccccc3)CC2)cc1 was read as Pf growth 48h inactive, Sm TGR block inactive, Pf growth 96h inconclusive and SARS PLP yeast inactive.
`O=C1Nc2ccccc2C12OC1CCCCC1O2` (stereo unspecified) gave Pf growth 48h 12µM, Sm TGR block inactive, Pf growth 96h 3.7µM and SARS PLP yeast inactive.
Screening CCc1ccc2[nH]cc(S(=O)(=O)c3ccc(C(C)C)cc3)c(=O)c2c1 returned Sm TGR block inactive.
For COc1ccc(-c2nc3c(c4nnc(SC(C)C(=O)Nc5ccc(C)cc5)n24)COC(C)(C)C3)cc1 (stereo unspecified) the results were Pf growth 48h 7.38µM, Sm TGR block inactive, Pf growth 96h 2.62µM and SARS PLP yeast inactive.
CN(C)CCCN1C(=O)c2cccc3c(Br)ccc(c23)C1=O was read as Pf growth 48h inactive, Sm TGR block 8.9µM, Pf growth 96h inconclusive and SARS PLP yeast inactive.

Source: PubChem (National Center for Advancing Translational Sciences (NCATS))
